High-throughput results (PubChem BioAssay)
Rab9 promoter act = qHTS Assay for Rab9 Promoter Activators | Huh7 Rab9 promoter-luciferase reporter, luminescence, 24 h | Potency, µM (series often up to 9.22 µM), inactives show top-dose activation, negative = inhibition, hits mostly activators | 320,000 compounds, 2.8% hits | AID 485297, 2010; further: % of control where 0% means no effect; nearly all actives have a fitted effect of over 60% in size
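Luminescence from Amplite-detected luciferase (10 minutes, ambient) reports Rab9 promoter activation. Before that, stable Rab9-luciferase Huh7 cells (1500/well, reduced-serum OP-MEM I plus 10% FBS) were exposed to compound for 24 hours at 37C.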
SMN2 splice enh = qHTS Assay for Enhancers of SMN2 Splice Variant Expression | 210,000 compounds, 2.8% hits | HEK293 SMN2-luciferase splicing reporter, luminescence, 30-36 h | AID 1458, 2008 | Potency, µM (doses to about 46.1 µM), without a hit: at the highest dose activity change, positive = activation, actives largely listed as activators; further: % of control where 0% means no effect; nearly all actives have a fitted effect of over 55% in size
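qHTS luciferase splicing reporter: luminescence rises when SMN2 exon 7 is included in transfected HEK293 cells. Compound exposure lasted 30-36 h at 37C, with 4.5 mM final sodium butyrate as control, followed by a ONE-Glo read.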
FLuc counter = qHTS profiling assay for firefly luciferase inhibitor/activator using purifed enzyme and Km concentrations of substrates (counterscreen for miR-21 project); Potency, µM (titrated, usually from 57.5 µM), for inactives: at the top dose activity change, negative = inhibition, most hits filed as inhibitors; purified FLuc, Km substrates, luminescence inhibition; 360,000 compounds, 6.9% hits; Luciferin 4-monooxygenase (Photinus pyralis), P08659;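 further: plate controls were vehicle for no effect and reference inhibitor for full effect; nearly all actives have a fitted effect of over 55% in size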
Target sequence (P08659 whole entry, looked up): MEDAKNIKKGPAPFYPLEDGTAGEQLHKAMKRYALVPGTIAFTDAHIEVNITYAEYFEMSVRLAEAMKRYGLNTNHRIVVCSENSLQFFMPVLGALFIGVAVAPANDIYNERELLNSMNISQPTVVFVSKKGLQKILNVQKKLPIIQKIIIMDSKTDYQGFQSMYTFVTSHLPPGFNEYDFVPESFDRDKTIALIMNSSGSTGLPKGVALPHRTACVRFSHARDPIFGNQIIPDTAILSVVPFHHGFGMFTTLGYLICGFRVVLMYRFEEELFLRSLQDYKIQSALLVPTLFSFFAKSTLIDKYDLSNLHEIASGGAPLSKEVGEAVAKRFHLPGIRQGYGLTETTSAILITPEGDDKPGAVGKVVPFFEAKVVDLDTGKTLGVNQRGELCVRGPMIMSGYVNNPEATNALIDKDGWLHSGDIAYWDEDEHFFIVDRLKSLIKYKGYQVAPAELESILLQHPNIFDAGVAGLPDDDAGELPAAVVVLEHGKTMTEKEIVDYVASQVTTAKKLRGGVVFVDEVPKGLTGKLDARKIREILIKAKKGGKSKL
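Biochemical qHTS of compounds, final roughly 60 µM downward over six points, against 10 nM purified firefly luciferase using Km concentrations of substrates (10 uM D-luciferin, 10 uM ATP) in Tris acetate pH 7.5 buffer; luminescence output.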
NPC1 prom act = qHTS Assay for NPC1 Promoter Activators. 320,000 compounds, 2.4% hits. Potency, µM (series often up to 9.22 µM), for inactives: at the top dose activation, usual class: activators. Huh7 NPC1 promoter luciferase reporter, 24 h; further: % of control where 0% means no effect; nearly all actives have a fitted effect of over 60% in size
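NPC1 promoter–luciferase Huh7 cells; 24 h compound; luminescence.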
Luc counter = Counterscreen for Luciferase (Kinase-Glo TM) Inhibition | Luciferin 4-monooxygenase (Photuris pensylvanica), Q27757 | 200,000 compounds, 0.28% hits | Potency, µM (doses to about 38.3 µM), without a hit: at the top dose activity change, negative = inhibition, most hits filed as inhibitors | Kinase-Glo luciferase, ATP luminescence, 8 min | AID 1379, 2008; further: on the % scale 0 is the no-effect control and ±100 the full control effect; nearly all actives have a fitted effect of over 60% in size
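Inhibition of Kinase-Glo luciferase light generation was assessed at 10 uM ATP in pH 7.2 imidazole buffer, with luminescence measured after eight minutes at ambient temperature.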
ELG1 genotoxic = qHTS screen for small molecules that induce genotoxicity in human embryonic kidney (HEK293T) cells expressing luciferase-tagged ELG1; Potency, µM (top dose mostly 46 µM), inactives show at the top dose activity change, positive = activation, usual class: activators; HEK293T ELG1-luciferase reporter, luminescence, 16 h; AID 504466, 2011; 330,000 compounds, 1.3% hits; further: % of control where 0% means no effect; nearly all actives have a fitted effect of over 60% in size
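ELG1-luciferase HEK293T cells, 2,000/well; compound pinned in; 16 hr, 37 °C, 5% CO2; ONE-Glo, 30 min RT; luminescence on CCD imager.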
* = called active by the depositor; ? = inconclusive; . = not tested or not shown. Rows were chosen to be rich in hits. Some 7.5% of all compounds tested hit in one or more screens of this group. The call rests on the fitted dose curve; in most records, active means well fitted curve in the direction sought with a large enough effect; inconclusive means small, poorly fitted or top-dose-only effect, or another doubt; inactive means no such curve, though single readings can be large; an effect the other way counts as inactive or inconclusive. Potency means the concentration at half of the fitted maximal effect.

SMILES	Rab9 promoter act	SMN2 splice enh	FLuc counter	NPC1 prom act	Luc counter	ELG1 genotoxic
O=[N+]([O-])c1ccc(F)cc1OCc1nc(-c2cccs2)no1	?	16µM*	9.5µM*	23%	-1%	?
C=CCn1c(C)cc(-c2csc(NCC)n2)c1C	-4%	.	15µM*	23%	-10%	-8%
CN(C(=O)c1ccc2c(c1)N(Cc1ccc(F)cc1)C(=O)c1ccccc1S2(=O)=O)C1CCCCC1	.	-16%	0%	.	.	.
O=C(NCc1ccccc1)c1ccc(NC(=O)c2nsc3ccccc23)cc1	.	.	6µM*	.	.	.
COc1ccccc1-c1cc2ccccc2[nH]1	?	13µM*	15µM*	30%	1%	?
Cc1cc(C)c(C(=O)/C=C/c2ccc3c(c2)OCO3)c(=O)[nH]1	-7%	.	-5%	-2%	-1%	-5%
Oc1oc(-c2ccc(Br)cc2)nc1C=Nc1ccc(Br)cn1	2%	0%	8%	1%	2%	0%
CCOC(=S)SCC(=O)N1CCc2cc(OC)ccc2C1C1C(=O)CCCC1=O (stereo not given)	2%	14%	6%	-4%	3%	?
Cc1cc(=O)[nH]c(N/N=C/c2ccc([N+](=O)[O-])cc2)n1	0%	-10%	-1%	-2%	3%	10%
CC(=O)c1c(C)nn(C(=O)c2cccs2)c1C	4%	-5%	3%	-5%	0%	5%
Cc1ccccc1-c1nc(-c2cccnc2)no1	?	?	11µM*	?	9%	?
COc1cc(/C=N/NC(=S)Nc2cccc(S(=O)(=O)N(C)C)c2)ccc1O	0%	21%	2.7µM*	-3%	14%	1%
CCCNc1nc(C)nc2c1cnn2CCc1ccccc1	26%	-1%	-19%	24%	-3%	?
CC(=O)c1ccc(NC(=O)Nc2ccc([N+](=O)[O-])cc2)cc1	27%	13µM*	-16%	?	-1%	?
CN(C(=O)c1cc2ccccc2cc1O)C1CCCCC1	5%	.	-12%	-7%	.	9%
Brc1ccc(-c2noc(-c3ccccn3)n2)o1	0.45µM*	.	2.7µM*	0.56µM*	.	?
Cc1cc2sc3ccccc3c(=O)c2c(C)c1O	21%	.	8.5µM*	16%	2%	15%
COC(=O)c1ccc(NC(=O)CN(Cc2ccccc2)S(=O)(=O)c2ccc(Cl)cc2)cc1	.	-26%	-7%	.	.	.
CCOc1ccc(/C=C/C(=O)Oc2ccc(OC)cc2)cc1	2%	.	?	-1%	.	3%
COc1ccc(CNC(=O)Cn2nnc(-c3ccc(C(F)(F)F)cc3)n2)cc1	.	.	0%	.	.	.
Cc1ccc(/C=C2\CCC(C3CCCC3)C2=O)cc1 (stereo not given)	3.5µM*	22µM*	0.48µM*	3.2µM*	-7%	9.2µM*
CN(C)c1ccc(/C=C/c2ccncc2)cc1	?	?	?	?	-3%	16µM*
C[C@@H](NC(=O)c1cc2c([nH]c3ccccc32)c(-c2ccccc2)n1)C(=O)O	-6%	.	?	-3%	.	0%
COc1cc(SC)ccc1C(=O)NCCc1ccccc1	3.5µM*	10µM*	6µM*	3.5µM*	-3%	?
COc1ccc(/C=N/NC(=O)c2ccc3nc[nH]c3c2)cc1OC	-4%	.	?	0%	.	-5%
O=C(COC(=O)c1ccc([N+](=O)[O-])cc1)Nc1ccccc1C(=O)NC1CC1	.	.	.	.	.	3%
O=C(COCc1cc(-c2ccc3c(c2)OCO3)on1)N1CCCCC1	?	.	19µM*	?	.	?
COc1cccc(-n2c(=O)c3sccc3n(Cc3cc(=O)n4cc(Cl)ccc4n3)c2=O)c1	.	3%	-2%	.	.	.
